The values that follow come from PubChem BioAssay AID2284426 (EPA ToxCast).

Activity calls are given as the source filed them. The calls were made as follows: active = hit-call score of the fitted dose curve at least 0.9, where 1 is the maximum; inactive = score below 0.9.

The test is described as follows: CCTE_Deisenroth_DEVTOX-GLR_Ecto_CellCount: Viability Assessment in CCTE's DevTox GLR-Ecto Assay, Deisenroth Lab. As for the experimental part: CCTE_Deisenroth_DEVTOX-GLR_Ecto assay is a cell-based, multiplex-readout assay that uses RUES2-GLR, a human pluripotent cell line, with measurements taken at 48 hours after chemical dosing in a 384-well microplateCCTE_Deisenroth_DEVTOX-GLR_Ecto_CellCount is 1 of 4 assay components calculated from the CCTE_Deisenroth_DEVTOX-GLR_Ecto assay and it measures cell count. Using fluorescent nuclei staining, gain-of-signal activity can be used to understand changes in cell viability with fluorescent microscopy. It is designed to make measurements of nuclei counts as a surrogate for cell number, as detected with optical fluorescence microscopy by Perkin Elmer Harmony nuclei detection algorithm. To generalize the intended target to other relatable targets, this assay component is annotated to the cell cycle intended target family, where the subfamily is cytotoxicity.Data from the assay component CCTE_Deisenroth_DEVTOX-GLR_Ecto_CellCount was analyzed as 1 assay endpoint. The endpoint the percent change in the cell count relative to the 0.2% DMSO control in the CCTE_Deisenroth_DEVTOX-GLR_Ecto assay. Furthermore, this assay endpoint can be referred to as a […] readout, because this assay has produced multiple assay endpoints where this one serves as a measure of cytotoxicity.
All assay protocols are aligned to the DevTox GLR-Endo assay workflow. Cells are seeded into 384-well microplates for 24 hours prior to initiating differentiation in defined media for a total duration of 48 hours. A total of two chemical exposures are administered in 24-hour intervals during the 48-hour differentiation period. At the assay termination point, cells are fixed and stained with a fluorescent dye demarcating the nucleus. High-content imaging is used to acquire brightfield and fluorescent channel images across 5 fields per well. Cell identification and mean biomarker fluorescence intensities are calculated with image analysis software to determine the total cell counts for viability assessment and the biomarker expression frequency for each lineage-dependent assay. A typical experimental design tests a 10-point concentration series (1 nM - 200 uM) for 28 compounds in single technical replicate. Assay plate controls include non-differentiated pluripotent cells (baseline control), lineage-specific differentiated cells (differentiation control), and DMSO solvent exposed differentiated cells (solvent control). Experiments typically comprise a minimum of four experimental replicates (n=4).
`O=C1CCC(N2C(=O)c3ccccc3C2=O)C(=O)N1` (stereo unspecified): the molecule was called inactive.

Turning to `O=C1NC(=O)C(c2ccccc2)(c2ccccc2)N1`, the molecule was called inactive.

Consider `CC/C(=C(/CC)c1ccc(O)cc1)c1ccc(O)cc1`, for which the call was inactive.

As for `CCCC(CCC)C(=O)O`, the result was inactive.

Turning to `CC(C)(c1ccc(O)cc1)c1ccc(O)cc1`, the molecule was classed as inactive.

The term AC50 denotes the concentration giving half of the maximal activity seen. On to `CS(=O)(=O)OCCCCOS(C)(=O)=O`, for which the AC50 is 20400 nM (active).

For `CC1=C(/C=C/C(C)=C/C=C/C(C)=C/C(=O)O)C(C)(C)CCC1`, the AC50 was 24.2 nM (active).

Take `CN(Cc1cnc2nc(N)nc(N)c2n1)c1ccc(C(=O)N[C@@H](CCC(=O)O)C(=O)O)cc1`: the outcome was inactive.

Take `CC(=O)Nc1ccc(O)cc1`: the molecule was called inactive.

Take `CCN(CC)CCNC(=O)c1c(C)[nH]c(/C=C2\C(=O)Nc3ccc(F)cc32)c1C`: the AC50 is 1250 nM (active).

In the case of `CC1=C(/C=C/C(C)=C/C=C/C(C)=C\C(=O)O)C(C)(C)CCC1`, the AC50 was 460 nM (active).

`Nc1cccc2c1C(=O)N(C1CCC(=O)NC1=O)C2=O` (stereo unspecified): the call was inactive.

On to `O=C1NS(=O)(=O)c2ccccc21`, for which the molecule was classed as inactive.

On to `Nc1nc2ncc(CNc3ccc(C(=O)N[C@@H](CCC(=O)O)C(=O)O)cc3)nc2c(=O)[nH]1`, for which the result was inactive.

For the molecule `CC1(C)S[C@@H]2[C@H](NC(=O)Cc3ccccc3)C(=O)N2[C@H]1C(=O)O`, the call was inactive.

For the molecule `O=c1[nH]cc(F)c(=O)[nH]1`, the AC50 was 3870 nM (active).
